Results published in PubChem BioAssay (Tox21).
Unmarked numbers belong to inactive results. Results filed as inconclusive are left out. A call without a number means that no potency is given here. The source made the active and inactive calls. Unless noted, calls come from the whole dose curve; as a rule, active = well fitted curve in the direction sought with a large enough effect in the repeat runs; inconclusive = weak or mixed curves; inactive = no such curve, though single readings can be large; an effect the other way counts as inactive or inconclusive.

How the values were obtained:
[1] = qHTS assay to identify small molecule HDAC inhibitors (AID 1259364); note: potency is the fitted concentration of half-maximal effect;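 note: wild-type HCT-116 cells with endogenous class I/II HDAC activity; nearly all actives have a fitted effect of over 45% in size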; for activity change, negative = inhibition: top concentration of the series differs between compounds
In short: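 After a 2 hr compound incubation (37C, 5% CO2), HCT-116 cells seeded at 1,500/well the day before received HDAC-Glo reagent; signal read as luminescence after 30 min at room temperature.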

[2] = qHTS assay to identify small molecule HDAC inhibitors - cell viability counter screen (AID 1259365); note: nearly all actives have a fitted effect of over 50% in size; note: potency is the fitted concentration of half-maximal effect; for activity change, negative = cytotoxicity: series mostly up to about 92 µM
In short: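 To flag cytotoxic hits, 1,500 wild-type HCT-116 cells per well, plated the day before, receive test compounds for 2hr at 37 C before CellTiter-Glo reagent and a luminescence read.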

[3] = qHTS assay to identify small molecule agonists of the sonic hedgehog signaling (Shh) pathway - cell viability counter screen (AID 1259366); note: nearly all actives have a fitted effect of over 50% in size; note: potency is the fitted concentration of half-maximal effect
In short: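 Fluorescence from CellTiter-Fluor reports live cells in this counter screen. NIH/3T3-derived Gli1-Luc reporter cells receive test compounds for 24hr at 37C; reagent goes in at 23hr.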

[4] = qHTS assay to identify small molecule antagonists of the sonic hedgehog signaling (Shh) pathway - cell viability counter screen (AID 1259367); note: nearly all actives have a fitted effect of over 55% in size; note: potency is the fitted concentration of half-maximal effect
In short: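 Viability was read by CellTiter-Fluor fluorescence in the same wells, reagent added 23 hr into compound treatment and incubated 1 hr at 37C. The 3T3 Gli1-Luc reporter cells (2,000/well) received conditioned medium after compound and ran 24 hr.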

[5] = qHTS assay to identify small molecule agonists of the sonic hedgehog signaling (Shh) pathway (AID 1259368; calls by dose curve;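 note: NIH/3T3-derived 3T3Gli1-Luc cells carrying a stable Gli1-driven firefly luciferase reporter; series mostly up to about 92 µM; nearly all actives have a fitted effect of over 15% in size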)
In short: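 Stable NIH/3T3 Gli1-Luc reporter clone; 24 hr cpd exposure after a 4 hr settling period; luminescence endpoint.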

[6] = qHTS assay to identify small molecule antagonists of the sonic hedgehog signaling (Shh) pathway (AID 1259369; calls by dose curve; note: nearly all actives have a fitted effect of over 45% in size; note: potency is the fitted concentration of half-maximal effect)
In short: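 Gli1 transcriptional reporter (firefly Luc) in NIH/3T3 background, conditioned-medium activated. 24hr exposure, luminescence endpoint.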

[7] = qHTS assay to identify small molecule phospholipidosis (PLD) inducers (AID 1259344; active = well fitted curve in the direction sought with a large enough effect; an effect the other way counts as inactive or inconclusive)
In short: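 Phospholipid accumulation was scored by imaging: fixed, Hoechst-counterstained HepG2 cells stained with LipidTOX Red after 24 h compound exposure at 37 C. Read-outs were pit count and pit intensity per well or per cell, with amiodarone and DMSO controls.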

[8] = biological target: Estrogen receptor beta (Homo sapiens) (UniProt Q92731); assay: qHTS assay to identify small molecule antagonists of the estrogen receptor beta (ER-beta) signaling pathway (AID 1259378; active = well fitted inhibition curve with a large enough effect in the signal ratio in the repeat runs, not every such curve was filed as active; the % refers to the signal ratio; note: potency is the fitted concentration of half-maximal effect)
In short: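 Antagonist mode: compounds added to beta-lactamase reporter HEK293T ER-beta-UAS cells stimulated with E2 (1nM final), 16 hr at 37C. LiveBLAzer B/G FRET substrate, 2 hours room temperature, fluorescence read-out.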

[9] = biological target: Estrogen receptor beta (Homo sapiens) (UniProt Q92731); assay: qHTS assay to identify small molecule agonists of the estrogen receptor beta (ER-beta) signaling pathway (AID 1259377; active = well fitted activation curve with a large enough effect in the signal ratio in the repeat runs, not every such curve was filed as active; the % refers to the signal ratio)
In short: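 Screening used GripTite ER-beta-UAS-bla cells held in 2% charcoal-stripped FBS medium. After overnight (16 hr) compound incubation at 37C, beta-lactamase activity was detected with a FRET substrate by fluorescence.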

Estrogen receptor beta (Homo sapiens), sequence (Q92731 whole entry, looked up): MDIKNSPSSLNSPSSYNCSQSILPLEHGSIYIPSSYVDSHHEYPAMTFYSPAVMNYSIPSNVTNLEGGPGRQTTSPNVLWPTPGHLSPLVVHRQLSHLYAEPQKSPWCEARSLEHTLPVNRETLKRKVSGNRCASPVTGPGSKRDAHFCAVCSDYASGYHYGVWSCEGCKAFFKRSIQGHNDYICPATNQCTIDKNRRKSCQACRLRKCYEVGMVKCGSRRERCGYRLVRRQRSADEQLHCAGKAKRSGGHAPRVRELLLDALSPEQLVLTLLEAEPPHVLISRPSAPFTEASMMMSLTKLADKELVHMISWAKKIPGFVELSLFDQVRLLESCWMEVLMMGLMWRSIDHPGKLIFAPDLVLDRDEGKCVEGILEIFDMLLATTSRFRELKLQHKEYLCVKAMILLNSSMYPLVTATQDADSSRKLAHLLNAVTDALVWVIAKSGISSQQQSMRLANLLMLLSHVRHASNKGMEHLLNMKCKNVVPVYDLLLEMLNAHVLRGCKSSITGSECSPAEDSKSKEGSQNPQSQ

SMILES: COCCC(=O)OC
- Potency [1]: inactive
- Potency [2]: inactive

SMILES: C=C(C)C1CCC(C)CC1O (stereo not given)
- Potency [1]: inactive
- Potency [2]: inactive
- Potency [3]: inactive
- Potency [4]: inactive
- Potency [5]: inactive
- Potency [6]: inactive

SMILES: N[C@@H](Cc1ccc(O)c(O)c1)C(=O)O
- Potency [7]: inactive

SMILES: COC(=O)C(CN)c1c[nH]c2ccc(OC)cc12 (stereo not given)
- Potency [7]: inactive

SMILES: O=C(Cn1cnnn1)N[C@@H]1C(=O)N2C(C(=O)O)=C(CSc3nncs3)CS[C@H]12
- Potency [7]: inactive

SMILES: C=C1C(CCl)(CCl)C2(Cl)C(Cl)C(Cl)C1(Cl)C2(Cl)Cl (stereo not given)
- Potency [7]: inactive
- Potency [2]: inactive
- Potency [4]: inactive
- Potency [5]: inactive
- Potency [8]: 27 µM (active)

SMILES: Nc1ccc2c(S(=O)(=O)O)cccc2c1S(=O)(=O)O
- Potency [1]: inactive
- Potency [2]: inactive
- Potency [3]: inactive
- Potency [4]: inactive
- Potency [5]: inactive
- Potency [6]: inactive

SMILES: COC(=O)c1ccc([N+](=O)[O-])cc1
- Potency [1]: inactive
- Potency [2]: inactive
- Potency [3]: inactive
- Potency [4]: inactive
- Potency [5]: inactive
- Potency [6]: inactive

SMILES: COc1ccc(OC)c(N=Nc2c(O)ccc3ccccc23)c1
- Potency [1]: 27.3 µM (active)
- Potency [2]: 24.3 µM (active)
- Potency [3]: 13.7 µM (active)
- Potency [4]: 13.7 µM (active)
- Potency [5]: inactive
- outcome [9]: inactive
- Potency [8]: inactive

SMILES: O=C(O)c1cc(O)c2c(c1)[C@H]([C@H]1c3cc(C(=O)O)cc(O)c3C(=O)c3c(O[C@@H]4O[C@H](CO)[C@@H](O)[C@H](O)[C@H]4O)cccc31)c1cccc(O[C@@H]3O[C@H](CO)[C@@H](O)[C@H](O)[C@H]3O)c1C2=O
- Potency [7]: inactive

SMILES: c1ccc(-n2cnnn2)cc1
- Potency [7]: inactive

SMILES: CCCCCN=C(N)N/N=C/c1c[nH]c2ccc(OC)cc12
- Potency [7]: inactive
- Potency [1]: inactive
- Potency [3]: 8.41 µM (active)
- Potency [4]: 13.3 µM (active)
- Potency [6]: 1.68 µM (active)

SMILES: CCCCCCCCCCCCS(=O)(=O)Cl
- activity change, negative = inhibition [1]: -0.19% [at 19 µM]
- activity change, negative = cytotoxicity [2]: -1.8% [at 19 µM]
- viability change, negative = cytotoxic [3]: -2.48% [at 19 µM]
- viability change, negative = cytotoxic [4]: -1.82% [at 19 µM]
- activity change [5]: 0.0807% [at 18.9 µM, stronger effect = higher value]
- activity change, negative = inhibition [6]: 18.4% [at 19 µM]
- activity, negative = inhibition [8]: -20.1% [at 19 µM]

SMILES: C[C@H](O)CN(C)C
- Potency [7]: inactive

SMILES: CC(C)=CCC[C@H](C)CC=O
- Potency [1]: inactive
- Potency [2]: inactive
- Potency [3]: inactive
- Potency [4]: inactive
- Potency [5]: inactive
- Potency [6]: inactive

SMILES: C=C[Si](C)(C)Cl
- activity change, negative = inhibition [1]: 3.64% [at 8.39 µM]
- activity change, negative = cytotoxicity [2]: -0.871% [at 8.39 µM]
- viability change, negative = cytotoxic [3]: 9.73% [at 8.39 µM]
- viability change, negative = cytotoxic [4]: -1.01% [at 8.39 µM]
- activity change [5]: 1.18% [at 8.39 µM, stronger effect = higher value]

SMILES: COc1ccc2ccccc2c1
- Potency [1]: inactive

SMILES: O=C(NCc1ncc(C(F)(F)F)cc1Cl)c1c(Cl)cccc1Cl
- Potency [1]: inactive
- Potency [2]: inactive
- Potency [3]: inactive
- Potency [4]: inactive
- Potency [5]: inactive
- Potency [6]: inactive
- outcome [9]: inactive

SMILES: COc1ccc([C@@H]2CC(=O)c3c(O)cc(O[C@@H]4O[C@H](CO[C@@H]5O[C@@H](C)[C@H](O)[C@@H](O)[C@H]5O)[C@@H](O)[C@H](O)[C@H]4O)cc3O2)cc1O
- Potency [7]: inactive

SMILES: CCOc1ccc(NC(=S)Nc2ccc(OCC)cc2)cc1
- Potency [7]: inactive

SMILES: Cc1ncc(C[n+]2csc(CCO)c2C)c(N)n1
- Potency [7]: inactive

SMILES: C[C@H](NCCc1ccc(O)cc1)[C@H](O)c1ccc(O)cc1
- Potency [7]: inactive

SMILES: CC(=O)N(C)C
- Potency [1]: inactive

SMILES: NC(=O)[C@@H]1C[C@]2(NC(=O)NC2=O)c2cc(F)ccc2O1
- Potency [7]: inactive

SMILES: CC[C@@]1([C@@H]2O[C@@H]([C@H]3O[C@@](O)(CO)[C@H](C)C[C@@H]3C)C[C@@H]2C)CC[C@H]([C@]2(C)CC[C@]3(C[C@H](O)[C@@H](C)[C@@H]([C@@H](C)[C@@H](OC)[C@H](C)C(=O)O)O3)O2)O1 (stereo in doubt)
- Potency [7]: inactive

SMILES: O=[N+]([O-])c1ccc(O)c2ncccc12
- Potency [7]: inactive
- Potency [1]: inactive
- Potency [2]: inactive
- Potency [3]: 1.88 µM (active)
- Potency [6]: 0.531 µM (active)
- outcome [9]: inactive
- Potency [8]: 5.96 µM (active)

SMILES: O=C(O)c1cc(=O)c2c3nc4ccccc4oc-3cc(=O)c2[nH]1
- Potency [7]: inactive

SMILES: CN1CC[C@H](c2c(O)cc(O)c3c(=O)cc(-c4ccccc4Cl)oc23)[C@H](O)C1
- Potency [7]: inactive
- Potency [2]: inactive
- Potency [3]: 0.376 µM (active)
- Potency [4]: 0.298 µM (active)
- Potency [6]: 0.0473 µM (active)
- outcome [9]: inactive

SMILES: c1ccc2c(c1)-c1ccc3ccc4cccc5cc-2c1c3c45
- Potency [1]: inactive
- Potency [2]: inactive
- Potency [5]: inactive

SMILES: Cc1ccc(Cl)c(N)c1Cl
- Potency [1]: inactive
- Potency [2]: inactive
- Potency [4]: 61.1 µM (active)
- Potency [5]: inactive
- Potency [6]: 21.7 µM (active)
- outcome [9]: inactive
- Potency [8]: inactive

SMILES: CCSCC
- Potency [1]: inactive
- Potency [2]: inactive
- Potency [5]: inactive
- Potency [6]: 18.2 µM (active)
- outcome [9]: inactive
